Data: PubChem BioAssay AID1117319 (Southern Research Institute, 2015)
The whole screen tested about 260,000 compounds, of which about 1,500 (0.58%) were called active. About 5% were inconclusive and are not listed.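 Rule for the calls: active = inhibition above a set limit at one or more doses, reproduced on every date tested; inconclusive = results disagree between test dates, or hit never tested in dose response; inactive = the rest.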 The list is a sample of the results. Potency and affinity values are given separately.

What follows are compounds tested against Virion infectivity factor (Human immunodeficiency virus type 1 group M subtype B (isolate BH10)) + Virion infectivity factor (Human immunodeficiency virus type 1 group M subtype B (isolate BRU/LAI)) + Virion infectivity factor (Human immunodeficiency virus type 1 group M subtype B (isolate PCV12)) + Virion infectivity factor (Human immunodeficiency virus type 1 group M subtype B (isolate HXB2)) + DNA dC->dU-editing enzyme APOBEC-3G (Homo sapiens) (UniProt P69720+P69721+P69722+P69723+Q9HC16) (assay: HIV-1 Vif–A3G interaction blockers – biochemical, TR-FRET, GST-Vif 1-94, biotin-A3G peptide, dose response retest, primary screen (AID 1117319;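 note: Vif residues 1-94 fused to GST binding biotinylated APOBEC3G peptide 110-148; 0% = full assay without inhibitor and 100% = GST in place of GST-Vif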)). Settings: TR-FRET GST-Vif / biotin-A3G peptide binding; active compounds read high.

inhibition, inactive:
O=C(CCOc1ccccc1)Nc1ccc([N+](=O)[O-])cc1 5.33%
COc1ccc(NC(=O)CN(C)C(=O)c2cc(-c3ccc(OC)cc3)nc3ccccc23)cc1 -5.94%
CCOc1ccc(NC(=O)CN(C)C(=O)c2cc(-c3ccco3)nc3ccccc23)cc1OCC -2.81%
CN(CC(=O)Nc1cccc(F)c1)C(=O)c1cc(-c2ccccc2)nc2ccccc12 -4.43%
COc1ccc(NC(=O)c2cc(C)nc3ccccc23)cc1S(=O)(=O)N1CCOCC1 -2.24%
Cc1ccc(NC(=O)CN(C)C(=O)c2cc(-c3ccco3)nc3ccccc23)cc1 55.7%
Cc1ccc(NC(=O)c2cc(-c3ccco3)nc3ccccc23)cc1S(=O)(=O)N1CCOCC1 32.6%
COc1cccc(NC(=O)CN(C)C(=O)c2cc(-c3ccco3)nc3ccccc23)c1 23.7%
COc1ccc(NC(=O)CN(C)C(=O)c2cc(-c3ccc(Cl)cc3)nc3ccccc23)cc1 2.66%
CC(=O)c1cccc(N/C=C\c2nnnn2-c2ccc(F)cc2)c1 -15.5%
CCOC(=O)c1ccc(-c2c(C)cc3oc(=O)cc(-c4ccccc4)c3c2C)cc1 -7.8%
CCN(CC)CC(O)Cn1c(C)c(-c2ccccc2)c2cc([N+](=O)[O-])ccc21 (stereo not drawn) -3.66%
CC1=NN(c2cccc(F)c2)C(=O)/C1=C/c1ccc(N(C)C)cc1 7.52%
COc1ccc(C(=O)c2ccc(N(C)C)cc2)c2ccccc12 -5.09%
CN(C)c1ccc(C=O)c(Oc2ccccc2)c1 -6.28%
CN(C)c1ccc(C=c2c3ccccc3n3c2c2c([n+]3C)CCCC2)cc1 26.6%
O=[N+]([O-])c1ccc2c(c1)c(-c1ccccc1)nc1nncn12 1.68%
Cc1cccc(C)c1NC(=O)C1CCCN(CCCc2ccccc2)C1 (stereo not drawn) 3.24%
COC(=O)c1ccc(CNC(=O)c2ccc(NS(=O)(=O)c3ccc4[nH]c(=O)[nH]c4c3)cc2)cc1 -7.35%
CCOc1ccc(NC(=O)/C(C=Nc2ccccc2)=C(\C)O)cc1 -3.41%
CCCc1nc(SCC(=O)N2CCCC2)c2ccccc2n1 -0.12%
CC(C)(C)OC(=O)N(CCc1ccccc1)Cc1ccccc1OCc1cccc(NC(=O)C2CCCC2)c1 1.13%
CN(C)CCCNC(=O)C[C@H]1C[C@H](C(=O)N2CCCCC2)[C@@]2(CCc3ccccc3)c3[nH]c4ccc(Cl)cc4c3CCN2C1=O 3.82%
